Assay results reported in PubChem BioAssay (EPA / NIEHS).
Inconclusive results are not listed. Calls of active or inactive are those of the source. The calls were made as follows: active = hit-call score of the fitted dose curve at least 0.9, where 1 is the maximum; inconclusive = response in the unintended direction; inactive = score below 0.9.

Biological target: AR (gene 367) (UniProt P10275)
Test: ACEA_AR_antagonist_80hr: ACEA Biosciences xCELLigence Real-Time Cell Analysis on Androgen Receptor Antagonism for Proliferation (AID 2283787)
Description: ACEA_AR_antagonist is a cell-based, single-readout assay that uses 22Rv1, a human prostate cancer cell line, with measurements taken at 80 hours after chemical dosing in a 384-well plate, although TO5 and TO6 (mc0.srcf) used a 96-well plate. Differences in plate size can be ignored given data normalization.ACEA_AR_antagonist_80hr is one of two assay component(s) measured or calculated from the ACEA_AR assay. It is designed to make measurements of real-time cell-growth kinetics, a form of growth reporter, as detected with electrical impedance signals by Real-Time Cell Electrode Sensor (RT-CES) technology.Data from the assay component ACEA_AR_antagonist_80hr was analyzed in the positive analysis fitting direction relative to DMSO as the negative control and baseline of activity. Using a type of growth reporter, measures of the cells for loss-of-signal activity can be used to understand the signaling at the pathway-level as they relate to the gene AR. Furthermore, this assay endpoint can be referred to as a primary readout, because this assay has produced multiple assay endpoints where this one serves a signaling function. To generalize the intended target to other relatable targets, this assay endpoint is annotated to the nuclear receptor intended target family, where the subfamily is steroidal.
The xCELLigence system Multi-E-Plate stations were used to measure the time-dependent response to chemicals. Each compound was tested in an eight-point, 1:4 serial dilution series starting at a maximum final concentration of 100 uM. A maximum starting concentration of 0.5% DMSO was present in the 100 uM chemical samples and was diluted along with the test article dilution series. The screen was performed in biological duplicate using two separate, 96-well, E-Plates 96 for each dilution series (n = 2). Positive controls (MG132 and testosterone) and a negative control (assay media) were tested in quadruplicate on each testing plate. […] Reference compounds were tested with 8 concentrations with 1:5 serial dilutions. All screening was carried out by ACEA Biosciences, Inc. (San Diego, CA). 22Rv1 cells purchased from ATCC were maintained in media supplemented with 10% fetal bovine serum (FBS). Before screening, 22Rv1 cells were preconditioned in assay medium. Cells were then detached and seeded in E-Plates 96 in assay medium. After overnight monitoring of growth once every hour, compounds were added to […] cells and remained in the medium until the end of the experiment. Cellular responses were then recorded once every 5 min for the first 5 h, and once every hour for an additional 100 h.

AR (gene 367), sequence (P10275 whole entry, looked up): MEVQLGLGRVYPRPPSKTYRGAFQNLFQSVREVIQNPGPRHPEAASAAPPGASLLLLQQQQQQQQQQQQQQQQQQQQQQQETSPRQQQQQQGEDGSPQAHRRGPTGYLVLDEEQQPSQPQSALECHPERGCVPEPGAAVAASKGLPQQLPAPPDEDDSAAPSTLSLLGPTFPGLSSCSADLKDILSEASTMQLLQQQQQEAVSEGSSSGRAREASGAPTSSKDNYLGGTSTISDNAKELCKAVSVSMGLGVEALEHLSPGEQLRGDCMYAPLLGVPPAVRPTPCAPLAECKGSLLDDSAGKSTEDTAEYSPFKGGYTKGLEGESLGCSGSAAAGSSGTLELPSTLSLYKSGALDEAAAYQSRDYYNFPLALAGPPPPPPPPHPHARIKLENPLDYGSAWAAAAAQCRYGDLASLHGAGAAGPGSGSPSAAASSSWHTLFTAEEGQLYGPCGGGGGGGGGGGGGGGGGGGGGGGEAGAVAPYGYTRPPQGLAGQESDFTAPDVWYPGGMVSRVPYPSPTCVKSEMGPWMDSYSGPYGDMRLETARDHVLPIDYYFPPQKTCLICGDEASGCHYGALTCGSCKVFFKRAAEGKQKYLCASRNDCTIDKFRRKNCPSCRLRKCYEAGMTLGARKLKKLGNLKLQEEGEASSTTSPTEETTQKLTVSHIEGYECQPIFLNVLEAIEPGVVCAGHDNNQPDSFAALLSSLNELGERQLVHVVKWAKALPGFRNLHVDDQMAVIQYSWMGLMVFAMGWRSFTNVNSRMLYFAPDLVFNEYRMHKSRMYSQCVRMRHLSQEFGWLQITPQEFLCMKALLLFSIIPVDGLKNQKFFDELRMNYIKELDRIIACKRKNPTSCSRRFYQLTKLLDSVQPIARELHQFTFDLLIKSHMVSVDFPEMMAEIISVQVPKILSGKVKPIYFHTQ

AC50, active:
O=C1OC(c2ccc(O)cc2)(c2ccc(O)cc2)c2ccccc21 20.6 µM
CC(C)OC(=O)C(C)(C)Oc1ccc(C(=O)c2ccc(Cl)cc2)cc1 53.4 µM
Nc1nc(=S)c2[nH]cnc2[nH]1 0.198 µM
Cc1ccc(-c2cc(C(F)(F)F)nn2-c2ccc(S(N)(=O)=O)cc2)cc1 12.7 µM
Cc1cc(SC2=C(O)C[C@@](CCc3ccc(N)cc3)(C(C)C)OC2=O)c(C(C)(C)C)cc1CO 68.9 µM
CCC(C)N(C)C(=O)c1cc2ccccc2c(-c2ccccc2Cl)n1 (stereo not given) 46.4 µM
Cc1c(C)c2c(c(C)c1O)CCC(C)(COc1ccc(CC3SC(=O)NC3=O)cc1)O2 (stereo not given) 55.8 µM
CSc1ccc(Oc2ccc(S(N)(=O)=O)cc2CN(C)C)cc1C 62.4 µM
O=C(NS(=O)(=O)/C=C/c1cccs1)c1ccc(F)cc1Br 3.96 µM
O=Cc1ccccc1C=O 83 µM
CC1=C(C)S(=O)(=O)CCS1(=O)=O 79.6 µM

outcome, inactive:
CCCCCCCCCC[N+](C)(C)[O-]
NCCOCCOCCN
O=C1CCCCC1
O=C(Oc1ccccc1)c1cccc(C(=O)Oc2ccccc2)c1
